Laboratory results published in PubChem BioAssay AID1347426 (Functional Genomics Laboratory (NCATS/FGL), 2020).
The campaign covered roughly 31,000 sequences. About 1,400 (4.5%) were called active.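 The calls were made as follows: active = median seed-adjusted z-score above 1 or below -1; inactive = the rest.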 Only a selection was taken, and actives are over-represented in it overall.

Assay: Novel Modifiers of Survival Motor Neuron (SMN) Protein: Gene Identification via Genome-wide siRNA Screen;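 also: luminescence tracks full-length SMN protein made from the SMN2 reporter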
Details: HEK293T SMN2-luciferase reporter, siRNA knockdown, 72 h; actives lie on both sides
Procedure, shortened: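 Luciferase signal, proportional to full-length SMN made from an SMN2 cDNA reporter in stable HEK293T cells, was read 72 h after siRNA reverse transfection. Values were expressed as MAD scores after non-targeting-control normalization and log10 conversion; seed analysis flagged off-targets.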

Sequence	median seed-adjusted z-score
GACAGAUGACUGAUCCUAATT against PSMD13	0.58 (inactive)
GAGACAACCUGCAACGACATT against GDI1	0.198 (inactive)
CGACAUCUCACUCAUGAAATT against SF3A3	-2.1 (active)
GGUUAUGAACUUUGGAUAATT against GPR103	0 (inactive)
CUUCUACAGUGGUCACCUATT against VPS29	-0.408 (inactive)
GUCGAGUAUUCAUCCGAGATT against DHX57	-0.138 (inactive)
GUUUCGGACCUAUCUCUGATT against RBM3	0.0539 (inactive)
GGAGCGGUUCAGAUCAAUATT against RAB39	-0.408 (inactive)
GGAUAUGAGUUACAUGACATT against GALNT5	-0.279 (inactive)
CUGUGAAGAUAGAAGGAUATT against CAPZA1	-0.0237 (inactive)
GAUCAUGCGUAACUACAGUTT against JUP	0.15 (inactive)
CAAUGACUAUGAAUAAGUATT against SLC9A2	-1.02 (active)
CGACACUUUCUAUCGACAATT against UBA3	0.605 (inactive)
GCCUGACAGUGGUAUACAATT against COPZ1	-1.02 (active)
GUCUCUGACGGGUCCAUUATT against BMP1	-0.298 (inactive)
GAGUUUAAGCGCAAGCAUATT against HSPA8	0.462 (inactive)
CUACUAUUCAGAGACAACATT against GPR3	0 (inactive)
CAUCCAUAAUUGGUGUAAATT against KIF20B	0 (inactive)
GAUAAAAGGAUGGAUGAAATT against PRPF6	-1.06 (active)
GGAUGGCAGGGAUUCCGAATT against ZNF213	1.37 (active)
GCAUCAGCAUGUCGGUGGATT against ARID3A	-1.11 (active)
UGAUCAACCUCAAGACGGATT against MED16	-0.6 (inactive)

Sequence	median seed-adjusted z-score
CCCUCAAUUUGGUCUGUUUTT against SPINK2	-0.431 (inactive)
GACUGUCGCUGGUUGGAGATT against ACPT	-0.114 (inactive)
GAUCAACUGUGGAAAUAUUTT against KISS1R	-0.299 (inactive)
CCUUCUCAACAUAGGAUAATT against ZNF257	0.306 (inactive)
CAGAUGCGGUUUAAACAGATT against TBC1D9B	-0.906 (inactive)
AGCUCUACAUUGGCGAUGATT against DUPD1	-0.406 (inactive)
CUAUCACCGGAUUAACGAATT against ACOX1	-0.897 (inactive)
CGAACAAAACGGGCCUGGATT against FOXA2	0.883 (inactive)
CCAUUGUCUUCCACCGAAATT against RAN	-3.09 (active)
GGAGCUACUUUGACUCACUTT against KCNK13	-0.0924 (inactive)
CCCUUCUUGUUUACAUGAATT against SLC25A43	0 (inactive)
CAACAGGUAUAACUACAUATT against CNDP2	0.43 (inactive)
CACCGACAAUAUAAAGGAATT against SLC25A32	-0.299 (inactive)
GGAUUUGGAGUAGAUCAAUTT against TIAL1	-0.985 (inactive)
CGAUCAACUCCUUAAAGGATT against FLRT2	-0.00573 (inactive)
GCAAGAUCCGAGAAGAAUATT against TUBB	-0.307 (inactive)
GAGACAAAUUUGGGCCUUATT against HSF4	0.926 (inactive)
GAGUCGAACUUUACUGUCUTT against MLL2	-2.11 (active)
GAAUUGCUCCUAAUGUCAATT against MYB	0.307 (inactive)
CCAGCUCUUCUCUACCACATT against PAQR7	-0.0406 (inactive)
CUUAAGAUCCCACACCUCATT against SLC39A4	0.0304 (inactive)
CUCUGAACAUCAACCCGGATT against DMRTB1	-0.393 (inactive)

Sequence	median seed-adjusted z-score
GACUCCUACAUGUCCAUUATT against DNM3	0 (inactive)
GAGCAGAACCGCAUCAUAUTT against UCN	-0.472 (inactive)
AGAGACCCAUGGGAACAAATT against SIGMAR1	-1.4 (active)
CGUGUCAAAUAUUGGAUUATT against KLB	0.221 (inactive)
AAACGAUGUUGAUGUCCAATT against ATP6V1E1	-0.312 (inactive)
GCACUUACGAUGACCGGCATT against TNFAIP1	0.0766 (inactive)
GCUACGAAAUGCUUGCUCATT against GALT	0.484 (inactive)
GAGUGGAAGUUAUCUGUCATT against WBSCR22	-0.21 (inactive)
GCAAGUCCACGUUCCUCAATT against GNA12	0.598 (inactive)
GAUGCUACUUUAGAAUUAATT against GNPDA2	-0.422 (inactive)
CACUAGUUUUGUUAGCGAATT against ATP13A4	-1.09 (active)
GACAAUCGACCGAAAGCAATT against PPP4C	1.15 (active)
GGGCUGGAUUGGUACAGGATT against HS3ST2	0.133 (inactive)
CCAGUACCAAAGUUGAUAATT against RB1	0.49 (inactive)
CCACUCCAUUGAAGAUGUATT against SREBF1	-0.0469 (inactive)
CUAUCACUGUCUCAAGUCATT against ITGA10	0.378 (inactive)
GCCUCUUUCUGUCAGCAUUTT against SPAG4	-0.219 (inactive)
GCAAGAUCUUAUCCACAGATT against CIP29	-1.18 (active)
AACUCGCUGUUGUACCUGATT against CPSF1	3.29 (active)
GAACUGAUAUCUGAAGAGATT against MLPH	-1.2 (active)
CCAUCAAACUUGCAUCCCUTT against ISX	1.99 (active)
CAUUCACUGAGGCGACAGATT against ABCA9	-0.139 (inactive)

Sequence	median seed-adjusted z-score
GCAGCCUUGUCAUCGACAATT against PDLIM1	-0.189 (inactive)
GGUGUAUGCUGAGGUGAAATT against EIF2C1	0.215 (inactive)
GGAGGCUCGUUUUCCCGUATT against EGR4	0 (inactive)
ACCAUAGCCUCUCACCCUATT against RASA4	-1.11 (active)
CGGAGAACAUUGUUGUUCUTT against TMTC2	0.0277 (inactive)
UGAAGACCCAGAGAUGUAATT against PTN	-0.174 (inactive)
CCACUUCAAGAAAACUUCATT against ZSCAN22	0.277 (inactive)
GGGAAUUUCUGACCUAGUATT against ABCD3	-0.24 (inactive)
UUACCAUCGUGAAGAGAAATT against CLEC5A	-1.07 (active)
GCGAUAUUAUCAUACUGGATT against ZNF470	-1.26 (active)
GCUCAACACUCAUCAAACATT against ZNF774	-0.0834 (inactive)
AGUCAAGAACAAUACCCAATT against SNRPD2	-0.849 (inactive)
GGAGAUCUGCUACUAAACATT against PSMD6	-1.03 (active)
GCCUAGACCUCUUCGCUUUTT against PASK	0 (inactive)
GCUUUUAUCCUAGACAUCATT against PAQR8	0 (inactive)
CUGGAUAAGUGUUUCGAAATT against AP3S2	0.521 (inactive)
CAGUGAAGAUAAAAUUCAATT against CRIP3	1.7 (active)
CAAAGUAUCUGGAGAACCATT against KIF2C	0.0122 (inactive)
GGACAUGACAGCAACCUUUTT against EGR1	0.0836 (inactive)
GCAUAUUCCAAACUAGUGATT against STARD6	0.0605 (inactive)
GAGUCUGUUUUACGACAAATT against TMPRSS11D	-0.0643 (inactive)
CAUUGAACGCAGUCCCUUUTT against FLNC	0.00217 (inactive)

Sequence	median seed-adjusted z-score
GCCUGAUAACGUAAUAACATT against ARSA	0.0938 (inactive)
GGCUAGUGAUAUACUAUAUTT against RPS6KA6	-0.0821 (inactive)
GUGCGAAAGAGAAUCUUAATT against SPIRE1	0.336 (inactive)
GUCCGUUAACUAUCUGUUATT against GNAI3	0.0656 (inactive)
GUGGGAGUCGGGACAUAUATT against MAFK	1.73 (active)
CAGUUAUGAUUGGUGGAGATT against CDC42	-0.0938 (inactive)
GAACUUGACCAGUUAGACUTT against GTF3C3	0.21 (inactive)
GGACGACUGCAGCAAGUUUTT against ATP2A3	-0.28 (inactive)
GCUGCUACUUUGAAGUCCATT against FGG	-0.043 (inactive)
CACCGUCUGAGAUAAUAGATT against LST-3TM12	-0.109 (inactive)
AGAGGAUCAAGGUUUUAAATT against APBA2	1.66 (active)
GUGUGGUCAUUCAACUUGATT against ZNF324B	0.176 (inactive)
CCAAGUUUAUAUCAUAUUATT against GNG4	-0.188 (inactive)
CUAGGAAGAUAAUACCAGATT against BTRC	-0.0819 (inactive)
GAGUGAGACUGGGACAAGATT against TAPBP	-0.786 (inactive)
UGAAAGGACUUGUCUGAAATT against CHST6	0.372 (inactive)
UGAGUUGCCCUGAUUUGAATT against AIF1	-0.0293 (inactive)
UCAUCUACCUGAUGCGUAUTT against TAF6	-1.36 (active)
CCUUGAUCAUCGACAUUCUTT against GIT1	-0.307 (inactive)
CGAGUGUUCCCGGACAACATT against PODNL1	-0.448 (inactive)
